Growth data for 39 compounds are collected here from PubChem BioAssay (NCI).

Values joined by “and” are separate entries in the source; they are usually repeats but may differ in a detail not shown here. Equal entries are not always repeated. This is part of a sample that, as a whole, favours compounds with a hit. Of some 83,000 tested, about 20% had one in any assay.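 Activity criterion: percent growth below 10, measured after cells in 96-well plates were exposed to a single compound concentration for 48 hours.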 Active and inactive are the calls of the source.

For this assay, the system named is HL-60(TB) leukemia. Briefly: NCI-60 one-dose screen, 48 h (100 = growth as untreated, 0 = no growth, -100 = all killed). Particulars: 10 µM unless noted.
In the case of `CCOC(=O)C1=C(C)NC(C)=C(C(=O)OCC)C1`, the growth is 110% (inactive) and 102% (inactive).

In the case of `C=CCCCCOc1cccc(/C=C2\N=C3SCCCN3C2=O)c1`, the growth is 94.9% (inactive).

Regarding `CCOC(=O)c1cc(-c2ccc([N+](=O)[O-])cc2)n(-c2ccc(C(=O)O)c(O)c2)c1C`, the growth was 31% (inactive).

As to `CCOC(=O)c1cc2c(n1Cc1ccccc1)-c1oncc1CCC2`, the growth is 33.9% (inactive).

For `Cc1ccccc1/C=C/C(=O)c1cccc(OCCCOc2cccc(C(=O)/C=C/c3ccccc3C)c2)c1`, the growth was 78.2% [3 µM] (inactive).

As for `O=C1CCC(N2Cc3c(C#CCCCNC(=O)c4cc5c(o4)C(=O)c4ccccc4C5=O)cccc3C2=O)C(=O)N1` (centres undefined), the growth was -1.27% (active).

In the case of `O=[N+]([O-])c1ccc(Sc2ccncn2)c([N+](=O)[O-])c1`, the growth is 16.8% (inactive).

`O=c1oc2ccccc2cc1C1=NN=C(SCc2ccccc2)SC1`: the growth was 102% (inactive).

`Oc1c(CN2CCCCC2)ccc2cccnc12`: the growth is 58.3% (inactive) and 18.2% (inactive).

Consider `O=C(Nc1cccc(Cn2c(=O)[nH]c3ccc(Oc4ncccn4)cc3c2=O)c1)c1ccc(Cl)cc1`, for which the growth was 64.2% (inactive).

For the compound `CSc1ccc(SC2c3ccc(C)cc3Oc3nc(N)c(C#N)c(N)c32)cc1` (centres undefined), the growth is -52% (active).

Regarding `COc1c(B(O)O)cccc1-c1nc2c(F)cc3[nH]ncc3c2c2c1CCCC2`, the growth is -28.3% (active).

On to `Nc1nc(-c2ccccc2)nc(N)c1N=O`, for which the growth was 18.8% (inactive).

For the compound `O=C(Cn1c(-c2ccc([N+](=O)[O-])cc2)nc2ccccc21)NNC(=O)c1cccnc1`, the growth was 65.9% (inactive).

`COc1ccc(-c2coc3c(CO)c(O)ccc3c2=O)cc1`: the growth is -24.9% (active).

As to `Oc1c(Cl)cc(Cl)c2ccc(Cn3cc(-c4cc(C(F)(F)F)cc(C(F)(F)F)c4)nn3)nc12`, the growth was -13.7% (active).

Take `COCCn1cc(-c2nc(-c3cc4cccnc4n3CCOC)cs2)c2cc(OC)ccc21`: the growth is 95.6% (inactive).

With `Cc1nc2ncnc(Cl)c2[nH]1`, the growth is 75.4% (inactive).

`CCNc1nnnn1CC`: the growth was 111% (inactive).

Regarding `Cc1nc2sc(C(=O)Nc3cccc(Cl)c3C)c(N)c2cc1C(=O)c1ccccc1`, the growth is 5.28% (active).

For `C#CC[C@@H]1C[C@]2(C)[C@H]3CC=C4[C@H]5CC(C)(C)CC[C@]5(C(=O)NCCCCN)CC[C@@]4(C)[C@]3(C)CC[C@H]2C(C)(C)[C@H]1OC(C)=O`, the growth was -46.5% (active).

`CC(C)(C(=O)c1cccnc1)c1cccnc1`: the growth was 99.5% (inactive) and 126% (inactive).

Consider `COc1ccc(S(=O)(=O)N2CCOCC2)cc1NC(=O)c1[nH]c(C)c2c1CCCCC2=O`, for which the growth is 99.6% (inactive) and 15% (inactive).

As to `CC(=O)OC1CC2C(C)(C)OC3CC(=O)OCC32C2CCC3(C)C(=CCC3c3ccoc3)C12C` (centres undefined), the growth was 116% (inactive).

For the compound `O=C(O)C1CSCN1` (centres undefined), the growth is 80.4% (inactive) and 83.9% (inactive).

As for `COc1ccc(C(=O)n2nc(CC(=O)NCc3ccccc3)nc2N)cc1`, the growth was 91.9% (inactive).

In the case of `O=C(O)C1C2CCC1C(O)C2` (centres undefined), the growth was 94.6% (inactive) and 96% (inactive).

For `O=C(N/N=C/c1ccc(F)cc1)c1ccccc1Nc1cccc(C(F)(F)F)c1`, the growth was 88.1% (inactive).

Take `O=C1CC2(O)CSc3nc(=O)cc(n32)N1` (centres undefined): the growth is 100% (inactive).

On to `O=C(NCCCN1CCOCC1)c1cccc(N2C(=O)/C(=C/c3ccc(F)cc3)SC2=S)c1`, for which the growth was 99.6% (inactive).

Turning to `Nc1n[nH]c2ccc([C@@H]3Nc4cc5c(cc4[C@H]4C6CCC(C6)[C@@H]34)C(=O)NC5)cc12` (some centres undefined), the growth is -39.2% (active).

With `O=C(c1ccccc1)C(Cl)C(Cl)c1ccccc1` (centres undefined), the growth is 25.2% (inactive).

As for `CC(=O)Oc1ccc(C23c4ccccc4C2(OC(C)=O)c2cc(OC(C)=O)ccc23)cc1` (centres undefined), the growth is 11.7% (inactive).

Take `COc1ccc(-c2c(C)noc2-c2ccc(O)cc2O)cc1`: the growth is 64.9% (inactive).

On to `Brc1ccc2[nH]cc(-c3nonc3-c3c[nH]c4ccccc34)c2c1`, for which the growth is 67.3% (inactive).

For the compound `CC[C@]12CN3CCc4c([nH]c5ccccc45)[C@@](C(=O)OC)(c4cc5c(cc4OC)N(C)[C@H]4[C@@](O)(C(=O)OC)[C@H](OC(C)=O)[C@]6(CC)C=CCN7CC[C@]54[C@@H]76)CC(C3)[C@H]1O2` (some centres undefined), the growth was -1.28% (active).

As to `CC(=O)Oc1ccc(C2(c3ccc(OC(C)=O)cc3)C(=O)Nc3ccccc32)cc1`, the growth was 75.5% (inactive) and 119% (inactive).

Consider `CCCCCCCNc1nc(C=O)ncc1-c1ccc(C(F)(F)F)cc1`, for which the growth was 64.4% (inactive).

In the case of `COc1cc(/C=C2/Oc3cc4occc4c(OC)c3C2=O)ccc1OCC(=O)Nc1ccncc1`, the growth was 106% (inactive).
